Inconclusive results are not listed. The source made the active and inactive calls. Calls come from the whole dose curve.
target: Peroxisome proliferator-activated receptor gamma (Homo sapiens) (UniProt P37231); assay: qHTS assay to identify small molecule antagonists of the peroxisome proliferator-activated receptor gamma (PPARg) signaling pathway (AID 743191); details: HEK293H PPARg-UAS-bla, beta-lactamase ratio, antagonist, 17 h; series mostly up to 62.6 µM; ratio activity, negative = inhibition: at the top concentration; note: nearly all actives have a fitted effect of over 30% in size
Sequence (P37231 whole entry, looked up): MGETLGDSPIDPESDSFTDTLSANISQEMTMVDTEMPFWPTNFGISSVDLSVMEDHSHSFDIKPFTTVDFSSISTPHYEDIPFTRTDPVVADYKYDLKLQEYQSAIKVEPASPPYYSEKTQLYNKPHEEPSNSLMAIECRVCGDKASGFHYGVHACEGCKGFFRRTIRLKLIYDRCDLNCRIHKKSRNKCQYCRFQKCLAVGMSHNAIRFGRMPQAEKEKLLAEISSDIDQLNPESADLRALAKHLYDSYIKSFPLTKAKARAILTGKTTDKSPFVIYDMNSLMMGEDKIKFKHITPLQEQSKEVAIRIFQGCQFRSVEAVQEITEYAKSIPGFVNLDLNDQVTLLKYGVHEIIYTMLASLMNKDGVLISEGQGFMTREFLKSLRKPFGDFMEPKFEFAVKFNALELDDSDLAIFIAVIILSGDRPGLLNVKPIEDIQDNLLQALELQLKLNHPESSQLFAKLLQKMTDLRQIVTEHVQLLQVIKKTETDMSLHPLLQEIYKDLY
Text: U.S. Tox21 Program National Center for Advancing Translational Sciences [NCATS] NIH Chemical Genomics Center [NCGC] U.S. Environmental Protection Agency [EPA] National Institutes of Environmental Health Sciences [NIEHS] National Toxicology Program [NTP] U.S. Food and Drug Administration [FDA] Tox21 Assay Overview: The peroxisome proliferator-activated receptors (PPARs) are lipid-activated transcription factors of the nuclear receptor superfamily with three distinct subtypes namely PPAR alpha, PPAR delta (also called PPAR beta) and PPAR gamma (PPARg). All these subtypes heterodimerize with Retinoid X receptor (RXR) and these heterodimers regulate transcription of various genes. PPAR-gamma receptor (glitazone receptor) is involved in the regulation of glucose and lipid metabolism. To identify the compounds that inhibit PPAR-gamma signaling, GeneBLAzer PPAR gamma UAS-bla HEK293H cell line (Invitrogen, Carlsbad, CA, USA) containing a beta-lactamase reporter gene under control of an Upstream Activator Sequence (UAS) was used to screen the Tox21 compound library.
Tox21 Assay Protocol Summary: PPARg-bla cells were dispensed at 3000 cells/6uL/well in 1536-well black wall/clear bottom plates using a Multidrop Combi (Thermo Fisher Scientific, Waltham, MA) dispenser. After the assay plates were incubated at 37C and 5% CO2 for 5 h, 23 nL of compounds dissolved in DMSO, positive controls or DMSO only was transferred to the assay plate by a Pintool station (Kalypsys, San Diego, CA). The assay plates were incubated at 37C for 17 h. After 1 uL of LiveBLAzerTM B/G FRET substrate was added using a Bioraptr Flying Reagent Dispenser (FRD) workstation (Beckman Coulter, Indianapolis, IN, USA), the plates were incubated at room temperature for 1 h, and fluorescence intensity was measured by an Envision plate reader (PerkinElmer, Shelton, CT).
% is set by controls: 0 for no effect and ±100 for the full control effect.

Compound | ratio activity, negative = inhibition
COC(=O)C1=C(C)NC(C)=C(C(=O)OCC(C)=O)C1c1ccccc1[N+](=O)[O-] (stereo not given) | 10.6% (inactive)
C=C(C)C(=O)OCCCCCCCCCCCCCCCCCC | 7.47% [at 29.1 µM] (inactive)
CCCc1ccccc1O | 10.2% (inactive)
C[N+](C)(C)CC[N+]1(C)Cc2c(Cl)c(Cl)c(Cl)c(Cl)c2C1 | 0.41% (inactive)
CC(C)(O)Cc1ccccc1 | 3.1% (inactive)
O=S(=O)(c1cccc2cnccc12)N1CCCNCC1 | -7.09% (inactive)
COc1cc(O)cc(O)c1 | 1.57% (inactive)
CC(C)c1ccc2oc3nc(N)c(C(=O)O)cc3c(=O)c2c1 | -6.08% (inactive)
CCN1CCCC1CNC(=O)c1cc(S(N)(=O)=O)ccc1OC (stereo not given) | -5.79% (inactive)
OC[C@H]1O[C@@H]2O[C@H]3[C@H](O)[C@@H](O)[C@@H](O[C@H]4[C@H](O)[C@@H](O)[C@@H](O[C@H]5[C@H](O)[C@@H](O)[C@@H](O[C@H]6[C@H](O)[C@@H](O)[C@@H](O[C@H]7[C@H](O)[C@@H](O)[C@@H](O[C@H]8[C@H](O)[C@@H](O)[C@@H](O[C@H]9[C@H](O)[C@@H](O)[C@@H](O[C@H]1[C@H](O)[C@H]2O)O[C@@H]9CO)O[C@@H]8CO)O[C@@H]7CO)O[C@@H]6CO)O[C@@H]5CO)O[C@@H]4CO)O[C@@H]3CO | -0.31% [at 29.1 µM] (inactive)
COc1nc(C)nc(N)n1 | -0.0258% (inactive)
CC(C)(C)CC(C)(C)N | 1.25% (inactive)
C#CC(O)C(CC)CCCC (stereo not given) | 1.26% (inactive)
CCCCCCCCN(C)CCCCCCCC | -8.16% [at 81.1 µM] (inactive)
NC(=O)c1c(Cl)cccc1Cl | 6.5% (inactive)
CC(C=O)Cc1ccc(C(C)C)cc1 (stereo not given) | 8.2% (inactive)
CCCCc1ccc(N)cc1 | 2.79% (inactive)
CC(=O)c1ccc(C)cc1 | 15.5% (inactive)
Nc1ncnc2c1ncn2Cc1c(F)cccc1Cl | 13.7% (inactive)
O=C(O)c1ccc[n+]([O-])c1 | 0.461% (inactive)

Compound | ratio activity, negative = inhibition
Cc1ccc(Nc2ccc(O)c3c2C(=O)c2ccccc2C3=O)cc1 | 2.82% (inactive)
O=C(O)/C=C/c1ccc(/C=C/C(=O)O)cc1 | 0% (inactive)
COc1cccc(OC)c1 | 22.2% (inactive)
O=C(O)CCNC(=O)c1ccc(N=Nc2ccc(O)c(C(=O)O)c2)cc1 | 13.2% (inactive)
Cc1cc(C)cc(OCC2CNC(=O)O2)c1 (stereo not given) | -1.48% (inactive)
NCC[C@H](O)C(=O)N[C@@H]1C[C@H](N)[C@@H](O[C@H]2O[C@H](CN)[C@@H](O)[C@H](O)[C@H]2O)[C@H](O)[C@H]1O[C@H]1O[C@H](CO)[C@@H](O)[C@H](N)[C@H]1O | 0.895% [at 0.55 µM] (inactive)
OCC(CO)(CO)COCC(CO)(CO)CO | 2.45% (inactive)
OC1OC[C@@H](O)[C@H](O)[C@H]1O (stereo not given in full) | 4.86% (inactive)
CCCCCCCCCCCCCCCCCC(=O)OCCCCCCCCCCCCCC(C)C | 3.24% (inactive)
Cc1ccccc1Br | 7.53% (inactive)
CCc1cc(S(=O)(=O)O)c2cc(C(C)C)cccc1-2 | 1.62% (inactive)
CC(C)(O)C(=O)c1ccc(OCCO)cc1 | -10.3% (inactive)
CC(=O)O[C@H](CC(=O)[O-])C[N+](C)(C)C | 3.91% (inactive)
CCC(=O)c1cccc(Cl)c1 | 1.89% [at 81.1 µM] (inactive)
CC(C)N1C(=O)c2ccccc2C1=O | 11.2% (inactive)
CC(C)CCCC(C)NCCC(C)C (stereo not given) | 3.64% (inactive)
c1ccc(CCCc2ccccn2)cc1 | -7.57% (inactive)
Cc1nccn1CC1CCc2c(c3ccccc3n2C)C1=O (stereo not given) | -7.7% (inactive)
NC(CS)C(=O)O (stereo not given) | -5.03% (inactive)
NC(=O)CCCCC1CCSS1 (stereo not given) | 4.67% (inactive)
